# Assay results taken from PubChem BioAssay (NCATS).
# Values joined by “and” are separate entries in the source; they are usually repeats but may differ in a detail not shown here. Equal values may be shown once. Inconclusive results are not listed. A call without a number means that no potency is given here. Active and inactive are the calls of the source. Unless noted, calls come from the whole dose curve; as a rule, active = well fitted inhibition curve with a large enough effect; inconclusive = small, poorly fitted or top-dose-only effect; inactive = flat fitted curve, though single readings scatter.
# Assays:
# [1] = qHTS profiling for inhibitors of Plasmodium falciparum proliferation (AID 504749); note: nearly all actives have a fitted effect of over 60% in size; settings: P. falciparum in erythrocytes, SYBR Green DNA, 72 h
# Procedure, shortened: (§1)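 Parasite proliferation within erythrocytes, 72 h exposure. Endpoint: SYBR Green I fluorescence after overnight lysis at room temperature. Controls: 0.29 uM artemisinin, DMSO.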
# [2] = test system: 3D7; test: as above; settings: P. falciparum in erythrocytes, SYBR Green DNA, 72 h; series mostly up to 28.7 µM
# Procedure, shortened: as §1
# [3] = test system: 7G8; test: as above; settings: P. falciparum in erythrocytes, SYBR Green DNA, 72 h; series mostly up to 28.7 µM
# Procedure, shortened: as §1
# [4] = test system: AA1029; test: as above; settings: P. falciparum in erythrocytes, SYBR Green DNA, 72 h; series mostly up to 28.7 µM
# Procedure, shortened: as §1
# [5] = test system: AS120; test: as above; settings: P. falciparum in erythrocytes, SYBR Green DNA, 72 h; series mostly up to 28.7 µM
# Procedure, shortened: as §1
# [6] = test system: ATS189; test: as above; settings: P. falciparum in erythrocytes, SYBR Green DNA, 72 h; series mostly up to 28.7 µM
# Procedure, shortened: as §1
# [7] = test system: ATS95; test: as above; settings: P. falciparum in erythrocytes, SYBR Green DNA, 72 h; series mostly up to 28.7 µM
# Procedure, shortened: as §1
# [8] = test system: C2A; test: as above; settings: P. falciparum in erythrocytes, SYBR Green DNA, 72 h; series mostly up to 28.7 µM
# Procedure, shortened: as §1
# [9] = test system: CP185; test: as above; settings: P. falciparum in erythrocytes, SYBR Green DNA, 72 h; series mostly up to 28.7 µM
# Procedure, shortened: as §1
# [10] = test system: CP191; test: as above; settings: P. falciparum in erythrocytes, SYBR Green DNA, 72 h; series mostly up to 28.7 µM
# Procedure, shortened: as §1
# [11] = test system: CP192; test: as above; settings: P. falciparum in erythrocytes, SYBR Green DNA, 72 h; series mostly up to 28.7 µM
# Procedure, shortened: as §1
# [12] = test system: CP194; test: as above; settings: P. falciparum in erythrocytes, SYBR Green DNA, 72 h; series mostly up to 28.7 µM
# Procedure, shortened: as §1
# [13] = test system: CP201; test: as above; settings: P. falciparum in erythrocytes, SYBR Green DNA, 72 h; series mostly up to 28.7 µM
# Procedure, shortened: as §1
# [14] = test system: CP203; test: as above; settings: P. falciparum in erythrocytes, SYBR Green DNA, 72 h; series mostly up to 28.7 µM
# Procedure, shortened: as §1
# [15] = test system: CP211; test: as above; settings: P. falciparum in erythrocytes, SYBR Green DNA, 72 h; series mostly up to 28.7 µM
# Procedure, shortened: as §1
# [16] = test system: CP215; test: as above; settings: P. falciparum in erythrocytes, SYBR Green DNA, 72 h; series mostly up to 28.7 µM
# Procedure, shortened: as §1
# [17] = test system: CP217; test: as above; settings: P. falciparum in erythrocytes, SYBR Green DNA, 72 h; series mostly up to 28.7 µM
# Procedure, shortened: as §1
# [18] = test system: CP237; test: as above; settings: P. falciparum in erythrocytes, SYBR Green DNA, 72 h; series mostly up to 28.7 µM
# Procedure, shortened: as §1
# [19] = qHTS for identification of novel therapeutic agents for treatment of microphthalmiaassociated transcription factor (MiT) renal cell carcinoma (RCC) (AID 1963991; calls by dose curve); settings: CellTiter-Glo, 48 h; for z-score: stronger effect = lower value
# Procedure, shortened: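 Viability of three TFE3-fusion renal carcinoma lines measured by CellTiter-Glo after 48 h treatment with each of 1912 compounds at 11 concentrations. Responses scaled between DMSO (100%) and empty wells (0%) before curve fitting.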
# [20] = at 28.7 µM (top of the series), parasite line A
# [21] = at 28.7 µM (top of the series), parasite line B
# [22] = TFE3-RCC UOK109 viability, measured here: UOK109 Z-AUC
# [23] = TFE3-RCC viability, measured here: UOK124 Z-AUC
# [24] = TFE3-RCC viability, measured here: UOK145 Z-AUC
# Potency is the fitted concentration of half-maximal effect.
structure (smiles),measurement,setting,value
CCOC(=O)NC(O)C(Cl)(Cl)Cl (stereo not given),"activity, negative = inhibition",[1]; [20],5.94% (inactive)
same,"activity, negative = inhibition",[1]; [21],0.346% (inactive)
same,Potency,[2],inactive
same,Potency,[3],inactive
same,Potency,[4],inactive
same,Potency,[5],inactive
same,Potency,[6],inactive
same,Potency,[7],inactive
same,Potency,[8],inactive
same,Potency,[9],inactive
same,Potency,[10],inactive
same,Potency,[11],inactive
same,Potency,[12],inactive
same,Potency,[13],inactive
same,Potency,[14],inactive
same,Potency,[15],inactive
same,Potency,[16],inactive
same,Potency,[17],inactive
same,Potency,[18],inactive
CC[n+]1c(-c2ccccc2)c2cc(N)ccc2c2ccc(N)cc21,Potency,[1]; parasite line A,158 nM (active) and 447 nM (active)
same,Potency,[1]; parasite line B,112 nM (active) and 316 nM (active)
same,Potency,[2],158 nM (active) and 251 nM (active)
same,Potency,[3],39.8 nM (active) and 70.8 nM (active)
same,Potency,[4],112 nM (active) and 355 nM (active)
same,Potency,[5],100 nM (active) and 282 nM (active)
same,Potency,[6],141 nM (active) and 708 nM (active)
same,Potency,[7],126 nM (active) and 355 nM (active)
same,Potency,[8],251 nM (active) and 355 nM (active)
same,Potency,[9],158 nM (active) and 316 nM (active)
same,Potency,[10],282 nM (active) and 447 nM (active)
same,Potency,[11],190 nM (active) and 426 nM (active)
same,Potency,[12],269 nM (active) and 1.2 µM (active)
same,Potency,[13],379 nM (active) and 1.35 µM (active)
same,Potency,[15],213 nM (active) and 601 nM (active)
same,Potency,[16],239 nM (active) and 953 nM (active)
same,Potency,[17],355 nM (active) and 631 nM (active)
same,Potency,[18],158 nM (active) and 398 nM (active)
c1ccc2nc(N3CCNCC3)ccc2c1,"activity, negative = inhibition",[1]; [20],16.1% (inactive)
same,"activity, negative = inhibition",[1]; [21],9.33% (inactive)
same,Potency,[2],inactive
same,Potency,[3],inactive
same,Potency,[4],inactive
same,Potency,[5],inactive
same,Potency,[6],inactive
same,Potency,[7],inactive
same,Potency,[8],inactive
same,Potency,[9],inactive
same,Potency,[10],inactive
same,Potency,[11],inactive
same,Potency,[12],inactive
same,Potency,[13],inactive
same,Potency,[15],inactive
same,Potency,[16],inactive
same,Potency,[17],inactive
same,Potency,[18],inactive
C[C@@H]1C[C@@H]([C@H](O)CC2CC(=O)NC(=O)C2)C(=O)[C@@H](C)C1,Potency,[19]; TFE3-RCC UOK109 viability,46.9 nM (active)
same,z-score,[19]; [22],-2.25
same,z-score,[19]; [23],-1.12
same,z-score,[19]; [24],-1.24
CN1C(=O)CN=C(c2ccccc2)c2cc([N+](=O)[O-])ccc21,"activity, negative = inhibition",[1]; [20],1.56% (inactive)
same,"activity, negative = inhibition",[1]; [21],-3.67% (inactive)
same,Potency,[2],inactive
same,Potency,[3],inactive
same,Potency,[4],inactive
same,Potency,[5],inactive
same,Potency,[6],inactive
same,Potency,[7],inactive
same,Potency,[8],inactive
same,Potency,[9],inactive
same,Potency,[10],inactive
same,Potency,[11],inactive
same,Potency,[12],inactive
same,Potency,[13],inactive
same,Potency,[15],inactive
same,Potency,[17],inactive
same,Potency,[18],inactive
C[C@H]1C(=O)O[C@@H]2CCN3CC=C(COC(=O)[C@](C)(O)[C@]1(C)O)[C@H]23,"activity, negative = inhibition",[1]; [20],-7.4% (inactive)
same,"activity, negative = inhibition",[1]; [21],-1.5% (inactive)
same,Potency,[2],inactive
same,Potency,[3],inactive
same,Potency,[4],inactive
same,Potency,[5],inactive
same,Potency,[6],inactive
same,Potency,[7],inactive
same,Potency,[8],inactive
same,Potency,[9],inactive
same,Potency,[10],inactive
same,Potency,[11],inactive
same,Potency,[12],inactive
same,Potency,[13],inactive
same,Potency,[15],inactive
same,Potency,[16],inactive
same,Potency,[17],inactive
same,Potency,[18],inactive
C[N+](C)(C)CCOC(=O)C(O)(c1ccccc1)c1ccccc1,"activity, negative = inhibition",[1]; [20],12.8% (inactive)
same,"activity, negative = inhibition",[1]; [21],7.74% (inactive)
same,Potency,[2],inactive
same,Potency,[3],inactive
same,Potency,[4],inactive
same,Potency,[5],inactive
same,Potency,[6],inactive
same,Potency,[7],inactive
same,Potency,[8],inactive
same,Potency,[9],inactive
same,Potency,[10],inactive
same,Potency,[11],inactive
same,Potency,[12],inactive
same,Potency,[13],inactive
same,Potency,[15],inactive
same,Potency,[16],inactive
same,Potency,[17],inactive
same,Potency,[18],inactive
CCC(=O)O[C@H]1CC[C@H]2[C@@H]3CCC4=CC(=O)CC[C@]4(C)[C@H]3CC[C@]12C,"activity, negative = inhibition","[1]; at 12.8 µM (top of the series), parasite line A",4.77% (inactive)
same,"activity, negative = inhibition","[1]; at 12.8 µM (top of the series), parasite line B",12.2% (inactive)
same,Potency,[2],inactive
same,Potency,[3],inactive
same,Potency,[4],inactive
same,Potency,[5],inactive
same,Potency,[6],inactive
same,Potency,[7],inactive
same,Potency,[8],inactive
same,Potency,[9],inactive
same,Potency,[10],inactive
same,Potency,[11],inactive
same,Potency,[12],inactive
same,Potency,[13],inactive
same,Potency,[14],inactive
same,Potency,[15],inactive
same,Potency,[16],inactive
same,Potency,[17],inactive
same,Potency,[18],inactive
CCS(=O)(=O)C(C)(C)S(=O)(=O)CC,"activity, negative = inhibition",[1]; [20],9.89% (inactive)
same,"activity, negative = inhibition",[1]; [21],19.2% (inactive)
same,Potency,[2],inactive
same,Potency,[3],inactive
same,Potency,[4],inactive
same,Potency,[5],inactive
same,Potency,[6],inactive
same,Potency,[7],inactive
same,Potency,[8],inactive
same,Potency,[9],inactive
same,Potency,[10],inactive
same,Potency,[11],inactive
same,Potency,[12],inactive
same,Potency,[13],inactive
same,Potency,[16],inactive
same,Potency,[17],inactive
same,Potency,[18],inactive
COP(=S)(OC)Oc1ccc(Sc2ccc(OP(=S)(OC)OC)cc2)cc1,"activity, negative = inhibition",[1]; [20],7.58% (inactive)
same,"activity, negative = inhibition",[1]; [21],4.24% (inactive)
same,Potency,[2],inactive
same,Potency,[3],inactive
same,Potency,[4],inactive
same,Potency,[5],inactive
same,Potency,[6],inactive
same,Potency,[7],inactive
same,Potency,[8],inactive
same,Potency,[9],inactive
same,Potency,[10],inactive
same,Potency,[11],inactive
same,Potency,[12],inactive
same,Potency,[13],inactive
same,Potency,[15],inactive
same,Potency,[16],inactive
same,Potency,[17],inactive
same,Potency,[18],inactive
CCN(Cc1ccc(Cl)nc1)/C(=C/[N+](=O)[O-])NC,"activity, negative = inhibition",[1]; [20],8.19% (inactive)
same,"activity, negative = inhibition",[1]; [21],-9.95% (inactive)
same,Potency,[2],inactive
same,Potency,[3],inactive
same,Potency,[4],inactive
same,Potency,[5],inactive
same,Potency,[6],inactive
same,Potency,[7],inactive
same,Potency,[8],inactive
same,Potency,[9],inactive
same,Potency,[10],inactive
same,Potency,[11],inactive
same,Potency,[12],inactive
same,Potency,[13],inactive
same,Potency,[15],inactive
same,Potency,[16],inactive
same,Potency,[17],inactive
same,Potency,[18],inactive
O=C(O)c1nn(Cc2ccc(Cl)cc2Cl)c2ccccc12,z-score,[19]; [22],0.154
same,z-score,[19]; [23],0.856
same,z-score,[19]; [24],-0.814
same,"activity, negative = inhibition",[1]; [20],-9.19% (inactive)
same,"activity, negative = inhibition",[1]; [21],-4.8% (inactive)
same,Potency,[2],inactive
same,Potency,[3],inactive
same,Potency,[4],inactive
same,Potency,[5],inactive
same,Potency,[6],inactive
same,Potency,[7],inactive
same,Potency,[8],inactive
same,Potency,[9],inactive
same,Potency,[10],inactive
same,Potency,[11],inactive
same,Potency,[12],inactive
same,Potency,[13],inactive
same,Potency,[15],inactive
same,Potency,[16],inactive
same,Potency,[17],inactive
same,Potency,[18],inactive
